Assay results: ChEMBL document CHEMBL4513216, “Probing the Open Global Health Chemical Diversity Library for Multistage-Active Starting Points for Next-Generation Antimalarials” (ACS Infect Dis, 2020)
About 8,600 (12%) of roughly 69,000 compounds showed an effect of 50% or more. For the sample, strong results were picked, then their nearest neighbours and some compounds at random.

system: Plasmodium berghei; test: Screen against P. berghei liver stage (PbLuc), transformed with Luciferase, at 10uM; format: functional, HepG2; details: tested at 10 uM

SMILES | INHIBITION [%]
CC(C)N(Cc1ccccc1)Cc1csc(-c2ncccn2)n1 | -50.2
CSc1ccc(CNC2(c3ccc(F)cc3)CCOCC2)cc1 | 13.5
CC(NC(=O)N1CCC[C@H]1CO)c1noc(-c2ccccc2)n1 (stereo partly drawn) | 8.38
CC(=O)Nc1nc(C(=O)N2CCCC(n3ccnc3C)C2)cs1 (stereo not drawn) | 0.411
Cc1cnn(CC2CCCCN2C(=O)Cc2c(C)nn(C)c2C)c1 (stereo not drawn) | 7.08
CC(C)NC(=O)C1CN(Cc2ccsc2)Cc2ccnn2C1 (stereo not drawn) | 37.9
c1cnc(-c2cnc(N3CCCCC3)nc2C2CCCO2)cn1 (stereo not drawn) | -14.1
CCCN1CCN(Cc2cc(Cl)cc(Cl)c2)[C@H]2CS(=O)(=O)C[C@H]21 | 50.5
COc1ccccc1CN1C[C@@H]2COC[C@]2(COc2cccnc2)C1 | -8.94
Cc1sc2nc(CCN)nc(N(CCN(C)C)CC3CCCO3)c2c1C (stereo not drawn) | 51.3
Cc1ccc(N2CCC(NC(C)c3cccs3)CC2)nc1 (stereo not drawn) | 22.9
CNC(=O)NCC1CCC2(CCN(c3ncccn3)CC2)CO1 (stereo not drawn) | 15.8
CN(CC(=O)N1CC(C)(C)[C@](O)(C2CC2)C1)Cc1cccnc1 | -3.94
CN(CCc1ccccn1)CCc1nccs1 | 40.9
COc1cc2cc(C(=O)O)n(C)c2c(OC)c1OC | -9.48
Cc1cc(N2CCOC(c3ccncn3)C2)ncn1 (stereo not drawn) | 26.7
Cc1cnn(CC(C)NCc2ccc(OCc3nccn3C)cc2)c1 (stereo not drawn) | -34
CCN(C)S(=O)(=O)N(Cc1cscn1)c1ccccc1 | 66.4
CCn1c(C)cc(C(=O)N2CCC(Nc3ccc(C)nn3)CC2)c1C | 32.9
Cc1nc(CNC(=O)N2CCCC(c3ncc[nH]3)C2)sc1C (stereo not drawn) | 23.5
N#Cc1csc(CNCCOc2ccc(Cl)cn2)c1 | 4.35
Cc1nn(C)c(C)c1CC(=O)NCC1(C(N)=O)CCOCC1 | 47.7

SMILES | INHIBITION [%]
CC1(C)CN(CC(=O)NCc2ccccc2F)C[C@]1(C)O | -2.97
COCCCn1ccnc1-c1cnc(OC)nc1 | 10.1
Cc1nc(C2CCCN2CC(=O)Nc2c(C)n[nH]c2C)no1 (stereo not drawn) | 27.8
CC(C)CN1CCc2[nH]cnc2C12CCN(C(=O)c1cccnc1)CC2 | 16.6
O=C(CCc1nccs1)N1CCN(c2ccccn2)CC1 | 51.1
Cc1oc(-c2nc(C#N)c(NC3CC3)o2)cc1S(=O)(=O)N1CCCC1 | 25.8
CN1C(=O)C2(CCN(C(=O)c3ccccc3)CC2)c2cc(F)ccc21 | 39.4
O=C(Cc1ccc(F)cc1Cl)N[C@@H]1CCNC[C@H]1O | 4.59
CN(CCc1cccs1)CCc1nccs1 | 5.11
Cn1ncc2c(N[C@@H]3C[C@H]4CC[C@@H]3C4)nc(-c3ccncc3)nc21 | 35.1
COC(=O)C1CN(Cc2ccn(-c3ccc(F)cc3)n2)C[C@@H](C)O1 (stereo partly drawn) | 16
CCn1cnnc1CNC(=O)N1CCN(Cc2ccco2)CC1 | -2.19
Cc1cnc(CN(Cc2ccc(Cl)s2)C2CCN(C)C2)o1 (stereo not drawn) | 51.2
CCn1nc(C)c2c1cnn2CC(=O)Nc1ccc(OC)cc1C | 45.4
CCc1ocnc1C(=O)N1CCN(c2ccc3ccccc3c2)CC1 | 26.5
O=C(NCCCn1nc2ccccn2c1=O)Nc1ccccc1Cl | 7.12
O=C1[C@@H]2CN(Cc3cc4ccccc4o3)C[C@]2(C(=O)O)CN1CC1CC1 | 79.8
CCN1CC[C@@]2(C(=O)N3CCCC3)CCN(S(C)(=O)=O)CC[C@@H]12 | -45.5
CO[C@H]1CCN(c2ncc(F)cn2)[C@@H]2CN(Cc3ccco3)C[C@H]12 | 49.1
CCc1[nH]c2c(CNC(=O)C3CCN(C)C3)cc(C)cc2c1C (stereo not drawn) | 14.9
CCn1ccc(-c2cc(C(=O)O)n3nc(C(F)(F)F)c(Br)c3n2)n1 | 11.2
Cc1cc(C)c(CNC(=O)Cc2ccc3c(c2)CCCC3)c(=O)[nH]1 | 40

SMILES | INHIBITION [%]
Cc1ocnc1C(=O)N1CCN(CCOc2ccccc2)CC1 | 37.6
CCS(=O)(=O)N1CCO[C@H]2[C@H](Oc3ncccc3F)CC[C@@H]21 | 17.4
Cc1cnn(CC2CN(Cc3cccnc3)CCO2)c1 (stereo not drawn) | -7.81
CCO[C@H]1C[C@@H](O)C12CCN(C1CCN(c3ccccc3C)CC1)CC2 | 69.4
O[C@@H]1CC(CNCc2ccccn2)(COc2cccnc2)C[C@@H]1O (stereo partly drawn) | -36
CCN(CC)C(=O)CN1CCc2nc(C3CCNCC3)nc(NC)c2C1 | 23.9
COCC(C)(C#N)NC(=O)COc1ccccc1Br (stereo not drawn) | -3.81
CC(NC(=O)N(C)CCCOc1ccc(F)cc1)c1nncn1C (stereo not drawn) | -20
O=C(Nc1cccnc1)[C@H]1C[C@H]2OCC[C@H]2N(C(=O)c2ccsc2)C1 | 3.41
CNC(=O)C1CN(c2cc(C)ncn2)CCN1Cc1ccccc1 (stereo not drawn) | -42
Cc1oncc1C(=O)N[C@@H]1CN(Cc2ccco2)C[C@@H]2CCCO[C@@H]21 | 0.453
N#Cc1nc(COc2ccc3c(c2)OCO3)oc1N1CCCC1 | 45.2
O=C1CC(C2CCCCC2)c2c(n(C3CCCC3)[nH]c2=O)N1 (stereo not drawn) | 43.4
Cc1ccc(N2CC3(COCCN(Cc4cccnc4)C3)OCC2=O)s1 (stereo not drawn) | 39.2
CN1CCN(C[C@H]2OC[C@@H]3CCN(Cc4ccsc4)C[C@@H]32)CC1 | 22.4
Cc1cc(CN2CCN(C(=O)NC(C)c3cccs3)CC2)on1 (stereo not drawn) | 38.9
C[C@H]1C[C@H]2CN(C(=O)CC3CC3)CC[C@H]2O1 | 1.94
CN(C)C(CNC(=O)NCCOc1ccccc1)c1ccco1 (stereo not drawn) | -90.7
CCCN1CCN(C(=O)c2cc[nH]n2)[C@H]2CS(=O)(=O)C[C@H]21 | 53.9
Cc1cccc(Nc2cc(C)nc(C3CCCCN3CC(N)=O)n2)n1 (stereo not drawn) | 18.9
COc1ccccc1[C@@H]1CN(Cc2ccc3nsnc3c2)C[C@H]1C(=O)O | 68.2
O=C(O)C1CN(c2cccc(Cl)c2)CCO1 (stereo not drawn) | -6.92

SMILES | INHIBITION [%]
O=C(CNC(=O)Nc1cccc(Cl)c1SC(F)F)NC1CC1 | 29.5
Cc1cccc(N2CCOCC3(C2)CN(c2ccoc2)C(=O)CO3)n1 (stereo not drawn) | 32.5
Cc1nc(C(=O)N2CCN(S(C)(=O)=O)CC2)c(-c2ccccc2Cl)s1 | 23
CC(C)c1nnc2n1CCN(Cc1ccc3c(c1)OCO3)CC2 | 54.6
CC(C)COCCNC(=O)NC1CCCN(c2cnn(C)c2)C1 (stereo not drawn) | -49.3
c1cc(NCc2ccncc2)nc(C2CCCNC2)c1 (stereo not drawn) | 18.4
Cc1csc(C(C#N)C(=O)NCc2ccccc2)n1 (stereo not drawn) | 52.6
Cn1cnc(S(=O)(=O)NCC(O)c2ccc3c(c2)CCO3)c1 (stereo not drawn) | 25.3
CC(C)c1nnsc1CNC(=O)C1CCN(C(=O)C2CC2)CC1 | 14.9
Cc1cc(CN2CCC(CNS(=O)(=O)c3ccccc3F)CC2)c(C)o1 | 14.4
O=C1O[C@@H]2CN(c3ccc(Cl)cn3)C[C@@H]2N1CCc1ccc(F)cc1 | -2.04
Cc1ccc(C(=O)N2CCC(Oc3ccccc3)CC2)c(=O)[nH]1 | 29.4
CCOc1cc(CN[C@@H]2COC[C@H]2Cc2cc(C)no2)ccc1O | 74.9
Cc1ccnc(NCc2cn3c(C)csc3n2)n1 | -125
CC(C)CN1C(=O)C2(CCN(CC3CCOCC3)C2)c2ccccc21 (stereo not drawn) | 71.9
Cc1nnc2n1CCN(CC(O)CN1CCC(C)CC1)C2 (stereo not drawn) | 78.2
CN1CCOC(CNCCOc2ccc(C#N)cc2)C1 (stereo not drawn) | 71.1
Cc1[nH]ncc1CCCNC(=O)Nc1ccccc1 | 24.6
NCC1[C@H]2CN(Cc3ccccc3F)C[C@@H]12 (stereo partly drawn) | 45.7
CCN1CCCN(S(=O)(=O)c2cnc3onc(C)c3c2)CC1 | 15.5
Cc1nc(CN2CCC3(CCCO3)CC2)c2ccccn12 | 53.6
CN1CSC[C@H]1C(=O)N1CCC(Cc2ccccc2F)CC1 | -40.6

SMILES | INHIBITION [%]
Cc1ccc(C(CNC(=O)Nc2cn[nH]c2)N2CCOCC2)o1 (stereo not drawn) | -45.6
O=S(=O)(C1CC1)N1CCOC2(CCCN(c3cccc(F)c3)C2)C1 (stereo not drawn) | -57.1
COC(=O)C(NC(=O)C1CCC1)c1cc(F)ccc1F (stereo not drawn) | -19.9
Cc1nc(CN2CCCn3cnc(COCC4CC4)c3C2)cs1 | 4.02
Cc1cc(C)n(Cc2cc(C(=O)N3CCCCC3c3nccs3)n[nH]2)n1 (stereo not drawn) | 7.83
CN(CCSc1nncn1C(C)(C)C)c1ccccc1 | -9.8
CCOc1ccccc1C(=O)NC(CC(=O)O)c1cccs1 (stereo not drawn) | 13.3
COc1ccc(C(C)N2CCC(CNC(C)=O)CC2)cc1Cl (stereo not drawn) | 70.3
CC(Cn1cccn1)NCc1nc(-c2cccc(Cl)c2)no1 (stereo not drawn) | 26.3
Cc1cccc(CN2C[C@@H]3COC[C@]3(CNC(=O)C3CCC3)C2)c1 | 65.7
CC(NCc1cccn1C)c1noc(-c2ccc(Cl)cc2)n1 (stereo not drawn) | -1.15
CS(=O)(=O)c1cc(Cl)cnc1C1CCN(C(=O)C2CCCO2)CC1 (stereo not drawn) | 12.75
c1ccc(C2=NOC3(CCN(Cc4c[nH]c5ccccc45)CC3)C2)cc1 | 63.1
CNC(=O)c1nnc2ccc(N3CCOCC3)cc2n1 | -12.2
CCN(CC)[C@@H]1CN(Cc2nccn2C)[C@@H]2CCCO[C@H]12 | 20.1
Cc1cccc(C(=O)NCc2ccc(CS(N)(=O)=O)cc2)n1 | -33.9
COc1ccccc1-n1nc(C(C)C)nc1Cc1nnc(N)s1 | 17.6
COc1cc(N2CCC3(CC2)CN(CCO)c2ccccc23)ncn1 | 93.1
CCN1C(=O)[C@]2(CC[C@@H]3CN(C(=O)Nc4ccc(F)cc4)C[C@@H]32)N=C1C | 22.2
CN(C)C(=O)[C@@H]1C[C@@H]2CCN(Cc3ccc4c(c3)OCO4)C[C@@H]2O1 | 13.1
